Data published in PubChem BioAssay (NCI).
About 79,000 compounds went through this panel and 15% of them were active in at least one assay; those are over-represented in the sample as a whole. Values without a mark were called inactive. The source made the active and inactive calls. Rule as the data show it: active = growth inhibition above about 70%; inactive = the rest.

Columns and labels:
[1] = NCI Yeast Anticancer Drug Screen. Data for the rad50 strain (AID 155);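 also: 0% = growth of vehicle-only cultures of the same strain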; settings: S. cerevisiae rad50 strain growth inhibition, active compounds read high
Outline: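 Yeast carrying a defined DNA repair defect were exposed to test compounds, and growth was compared with vehicle-treated controls to give percent inhibition.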

[2] = NCI Yeast Anticancer Drug Screen. Data for the mec2-1 strain (AID 157); settings: S. cerevisiae mec2-1 strain, active compounds read high
Outline: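 Using mec2-1 yeast: add compound, measure growth, express inhibition versus vehicle-treated cultures.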

[3] = NCI Yeast Anticancer Drug Screen. Data for the sgs1 mgt1 strain (AID 161);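 also: 0% = growth of cultures given vehicle only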; settings: S. cerevisiae sgs1 mgt1 strain, active compounds read high
Outline: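 Yeast cells carrying a defined DNA-repair defect were exposed to test compounds. Growth inhibition was measured relative to vehicle-treated controls.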

[4] = NCI Yeast Anticancer Drug Screen. Data for the cln2 rad14 strain (AID 165);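 also: 0% = growth equal to vehicle treated cultures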; settings: S. cerevisiae cln2 rad14 strain, active compounds read high
Outline: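 Yeast strain cln2 rad14, bearing defects in cell cycle control and DNA repair, serves as the test system; values reflect growth inhibition compared with vehicle.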

[5] = NCI Yeast Anticancer Drug Screen. Data for the bub3 strain (AID 167); settings: S. cerevisiae bub3 mutant strain, active compounds read high
Outline: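 Compounds were applied to a genetically altered yeast strain carrying a cell-cycle control defect. Growth inhibition was scored against vehicle-treated controls.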

[6] = NCI Yeast Anticancer Drug Screen. Data for the mlh1 rad18 strain (AID 175); settings: S. cerevisiae mlh1 rad18 strain growth inhibition, active compounds read high
Outline: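 Steps: expose repair-defective yeast to compound; measure growth; express inhibition against vehicle-treated controls.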

[7] = at 5.0 µM (retest, dose inferred, filed as 0.5)
[8] = at 50.0 µM (retest, dose inferred, filed as 5.0)

| Compound | growth inhibition [1, 7] | growth inhibition [1, 8] | growth inhibition ([1]; at 50.0 µM) | growth inhibition [2, 7] | growth inhibition [2, 8] | growth inhibition ([2]; at 50.0 µM) | growth inhibition [3, 7] | growth inhibition [3, 8] | growth inhibition ([3]; at 50.0 µM) | growth inhibition [4, 7] | growth inhibition [4, 8] | growth inhibition ([4]; at 50.0 µM) | growth inhibition [5, 7] | growth inhibition [5, 8] | growth inhibition ([5]; at 50.0 µM) | growth inhibition [6, 7] | growth inhibition [6, 8] | growth inhibition ([6]; at 50.0 µM) |
| --- | --- | --- | --- | --- | --- | --- | --- | --- | --- | --- | --- | --- | --- | --- | --- | --- | --- | --- |
| NC(=S)C1CCC(C2CCCCC2)CC1 (stereo not given) | 5% | 97% (active) | 96.5% (active) | 14% | 96% (active) | 94.8% (active) | 13% | 97% (active) | 97.2% (active) | -4% | 94% (active) | 83.5% (active) | 13% | 97% (active) | 96.3% (active) | 21% | 97% (active) | 95.8% (active) |
| C/C(=N/NC(=O)Nc1ccc(N=Nc2ccccc2)cc1)c1cccnc1 | -10% | -6% | 12.7% | -3% | -11% | -9.55% | 2% | 21% | 19.6% | 36% | -51% | -1.5% | 7% | 4% | 10.8% | 5% | 25% | 14.3% |
| CC(/C=C1\C(=O)N(C)C(CC(C)C(Cl)(Cl)Cl)C(=O)N1C)C(Cl)(Cl)Cl (stereo not given) | 6% | 78% (active) | 62.8% | 7% | 74% (active) | 30.8% | 4% | 76% (active) | 57.7% | 25% | 74% (active) | 38.5% | 28% | 79% (active) | 36.2% | 13% | 79% (active) | 70.7% (active) |
| NC(=O)SCC(=O)Nc1ccccc1 | 5% | 82% (active) | 86.5% (active) | -1% | 83% (active) | 67.9% | 1% | 82% (active) | 87.8% (active) | 5% | 81% (active) | 80% (active) | 3% | 83% (active) | 83.6% (active) | 3% | 87% (active) | 87.2% (active) |
| CCOc1ccc2c(c1)[n+]([O-])c(-c1ccccc1)c(N)[n+]2[O-] | 23% | 98% (active) | 99.2% (active) | 28% | 99% (active) | 99.3% (active) | 27% | 99% (active) | 99.2% (active) | 37% | 98% (active) | 98.6% (active) | 69% | 99% (active) | 99.1% (active) | 66% | 98% (active) | 98.8% (active) |
| C=CCc1ccc(OC(=O)CCl)c(OC)c1 | 1% | 23% | 64.8% | 1% | 9% | 27.8% | -1% | 5% | 12.6% | 2% | 8% | 28.8% | -2% | 3% | 18.6% | 0% | 26% | 81.7% (active) |
| Oc1ccc2oc3ccccc3c2c1 | 9% | 94% (active) | 94.5% (active) | 0% | 87% (active) | 76% (active) | 0% | 82% (active) | 84.3% (active) | -3% | 46% | 75.5% (active) | 0% | 92% (active) | 88.4% (active) | 3% | 94% (active) | 94.5% (active) |
| COc1ccc(Oc2cc3c[n+](C)ccc3cc2OC)cc1 | 4% | 90% (active) | 99% (active) | -3% | 57% | 99% (active) | -3% | 91% (active) | 99.4% (active) | 2% | 70% (active) | 98% (active) | 0% | 90% (active) | 98% (active) | 15% | 88% (active) | 98.8% (active) |
| c1ccc(OCCN2CCN(CCOc3ccccc3)CC2)cc1 | 21% | 29% | 71.7% (active) | 31% | 45% | 32.2% | 41% | 55% | 67.1% | 45% | 47% | 76.4% (active) | 43% | 53% | 56.7% | 44% | 61% | 44.1% |
| c1ccc(CC(Cc2ccccc2)c2cccnc2)cc1 | 18% | 84% (active) | 98.7% (active) | 21% | 62% | 98.3% (active) | 35% | 89% (active) | 98.7% (active) | 34% | 66% | 97.9% (active) | 43% | 88% (active) | 99% (active) | 25% | 84% (active) | 98.3% (active) |
| CC1=C(C)C(=O)C2=C(OCCCO2)C1=O | -9% | -12% | -6.55% | 9% | -19% | -21.1% | -2% | 11% | -0.8% | -21% | 5% | 5.35% | -13% | -19% | 48.8% | -24% | -19% | 10% |
| O=c1[nH]c2c([N+](=O)[O-])cc(Cl)cc2nc1/C=C(\O)c1ccc(F)cc1 | 12% | 64% | 71.1% (active) | -6% | 23% | 42.8% | 3% | 54% | 73.4% (active) | 5% | 42% | 42.2% | 2% | 41% | 43.5% | -3% | 65% | 87.3% (active) |
| Cc1cc2c(C(C)C)c(O)c(O)c(C=Nc3ccc(C(=O)O)cc3)c2c(O)c1-c1c(C)cc2c(C(C)C)c(O)c(O)c(C=Nc3ccc(C(=O)O)cc3)c2c1O | 14% | 97% (active) | 91.8% (active) | 27% | 98% (active) | 91.2% (active) | 34% | 97% (active) | 61.4% | -3% | 95% (active) | 73.3% (active) | 4% | 98% (active) | 58.5% | 40% | 98% (active) | 86.3% (active) |
| O=C(CC(c1cccnc1)C(C(=O)c1ccc(Cl)cc1)C(CC(=O)c1ccc(Cl)cc1)c1cccnc1)c1ccc(Cl)cc1 (stereo not given) | 80% (active) | 92% (active) | 59.3% | 48% | 95% (active) | 65.2% | 56% | 96% (active) | 52.2% | 32% | 96% (active) | 36.9% | 11% | 92% (active) | 30.8% | 63% | 93% (active) | 87.1% (active) |
| O=C1CC2Sc3ccccc3N=C2N1c1ccc(Cl)cc1Cl (stereo not given) | 36% | 96% (active) | 88.2% (active) | 33% | 100% (active) | 93.2% (active) | 42% | 100% (active) | 88.8% (active) | 34% | 73% (active) | 65.2% | 39% | 99% (active) | 92% (active) | 47% | 98% (active) | 89.6% (active) |
| Cn1c2nc(-[n+]3ccccc3)nc-2c([O-])n(C)c1=O | 1% | 3% | -15.8% | 3% | 7% | -2.25% | -1% | 39% | 2.1% | -2% | 7% | 70% (active) | -1% | 0% | -6.95% | -1% | 8% | -8.75% |
| C=CCOCCC=O | 7% | 38% | 45.4% | 3% | 5% | 14.2% | 2% | 4% | 36% | 4% | 2% | -20.4% | 4% | -3% | 47.7% | 4% | 11% | 54.6% |
| BrCC(Br)Cc1ccc2c(c1)OCO2 (stereo not given) | 5% | 30% | 20.8% | 2% | 25% | -7.35% | 3% | 60% | 49.4% | 6% | 21% | -21.6% | 14% | 39% | 4.7% | -1% | 84% (active) | 56.9% |
| COc1ccc(/C=C2\CCC(CN3CCOCC3)C2=O)cc1 (stereo not given) | 65% | 99% (active) | 93.5% (active) | 92% (active) | 100% (active) | 93.8% (active) | 55% | 99% (active) | 93.2% (active) | 46% | 99% (active) | 91.8% (active) | 96% (active) | 99% (active) | 92.7% (active) | 89% (active) | 97% (active) | 89.7% (active) |
| O=C(Nn1c(-c2ccccc2)nc2ccccc2c1=O)c1ccccc1O | -4% | 49% | 73.4% (active) | -14% | 51% | 64.2% | 3% | 59% | 79.5% (active) | 9% | 59% | 77.8% (active) | -11% | 80% (active) | 78.2% (active) | -1% | 79% (active) | 69.8% |
